Rows were chosen to be rich in hits. Some 4.6% of all compounds tested hit in one or more screens of this group.
D1 PAM – enhances dopamine response at the human D1 receptor; HEK293 TREx D1 cells, calcium flux, dopamine EC20 potentiation; P21728; potentiation, % at 10 µM; AID 504651; actives 0.036% (n = 360,000); in the data active means potentiation above about 30%; further: 0% is about no effect
Target sequence (P21728 whole entry, looked up): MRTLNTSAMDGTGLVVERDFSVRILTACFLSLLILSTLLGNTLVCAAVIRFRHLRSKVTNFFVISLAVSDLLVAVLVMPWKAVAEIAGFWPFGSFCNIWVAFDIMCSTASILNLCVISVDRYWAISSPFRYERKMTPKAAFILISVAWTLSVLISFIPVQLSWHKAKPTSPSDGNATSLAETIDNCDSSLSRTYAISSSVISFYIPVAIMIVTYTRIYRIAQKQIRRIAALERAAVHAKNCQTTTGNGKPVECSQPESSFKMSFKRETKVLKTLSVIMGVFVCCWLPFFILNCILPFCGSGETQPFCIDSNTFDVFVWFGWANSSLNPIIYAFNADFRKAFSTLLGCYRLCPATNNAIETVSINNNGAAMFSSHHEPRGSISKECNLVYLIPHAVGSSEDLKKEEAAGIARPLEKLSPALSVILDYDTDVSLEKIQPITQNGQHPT
D1 ag – activates the human D1 dopamine receptor. P21728. HEK293 T-REx D1 cells, calcium flux, agonist mode. activation, % at 2 µM. actives 1% (n = 360,000); further: 0% is about no effect
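Inducible HEK293 T-REx D1 cells, force-coupled to calcium signalling, were plated at 4000 cells/well with tetracycline and held overnight at 30 C. After no-wash calcium dye loading, compound-evoked calcium rise over 180 s flagged agonists.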
TRHR ag – activates the human TRH receptor; TRHR cells, calcium flux fluo-8, FDSS agonist mode; AID 493084; actives 0.18% (n = 360,000); activation, % at 2 µM; further: 0% is about no effect
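TRHR-expressing cells loaded with fluo-8 calcium dye; 23 nL library compound pin-transferred, kinetic FDSS fluorescence (Ex 480/Em 530) recorded about 180 s for agonist-induced calcium release, before a 10 nM TRH EC20 addition for potentiator mode.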
D1 antag – human D1 dopamine receptor antagonism | activity change, negative = inhibition, % at 10 µM | HEK293 TREx D1 cells, calcium flux, dopamine EC80; stronger effect = lower value | actives 3.2% (n = 360,000); in the data active means activity change below about -30%; further: on the % scale 0 is the no-effect control and ±100 the full control effect
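Using tetracycline-induced force-coupled D1 Hek293 cells and a calcium dye, signals were followed for 180 s after compound, then for 180 s after EC80 dopamine, to detect inhibitors.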
Epigenetic reg – regulators of epigenetic silencing causing reporter derepression in mouse cells | murine LDR cells, GFP reporter derepression, 30 h | AID 1865 | Potency, µM (series often up to 53.9 µM), without a hit: at the top dose GFP activation, hits mostly activators | actives 0.2% (n = 280,000); active means well fitted activation curve with a large enough effect; inconclusive means small, poorly fitted or top-dose-only effect; further: potency means the concentration at half of the fitted maximal effect; % of control where 0% means no effect; nearly all actives have a fitted effect of over 60% in size
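Murine LDR cells carrying a silenced, genomically integrated CMV-driven GFP reporter were exposed to compound for 30 hours at 37 C. After PBS washes, GFP-positive cells (20–120 um objects) were counted by laser-scanning microplate cytometry.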
TRHR enhancer – allosteric enhancers of human TRH receptor; P34981; TRHR cells, fluo-8 calcium fluorescence, EC20 TRH enhancement; enhancement, % at 2 µM; actives 0.66% (n = 360,000); in the data active means enhancement above about 30%; further: 0% is about no effect
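TRHR-expressing cells loaded with fluo-8 calcium dye were read kinetically (ex 480/em 530) during compound addition, then stimulated with an EC20 of TRH (10 nM final). Enhancement of the Gq-mediated intracellular calcium response was scored.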
Active calls of the source: *; ? = inconclusive; . = not tested or not shown; ! = a repeat was not active; [ ] = dose if it differs, or a comment. Unless noted, no stated cut-off is given here; in the data, active means activation above about 30%; inactive means the rest.

SMILES	D1 PAM	D1 ag	TRHR ag	D1 antag	Epigenetic reg	TRHR enhancer
O=C(Nc1ccc(Cl)c(Cl)c1)C1CCCCC1	-8	8	0	-32*	.	-7
COc1c(Cl)cc(Cl)cc1C(=O)Nc1ccc(CN2CCCCC2)cc1	0	31*	-2	0	1%	10
CN(C)CCCN(C(=O)c1ccc2c(c1)OCCO2)c1nc2ccc(Cl)cc2s1	-3	33*	3	-23	.	21
O=P(O)(CCc1ccccn1)CN1CCOCC1	-2	2	0	-6	8%	3
CC1(C)C(=O)NC2=C1C(=O)C(=O)c1ccccc12	.	.	.	.	1%	.
Cc1ccn(CC(=O)N2CCCC(C(=O)c3cccc4ccccc34)C2)n1 (centres undefined)	5	1	1	11	-1%	-6
CN1CCN(CCCN2c3ccccc3Sc3ccc(S(=O)(=O)N(C)C)cc32)CC1	-1	52*	5	-94*	7%[16.9 µM]	-1
Cc1ccc(CNC(=O)C(=O)NCC(c2cccs2)S(=O)(=O)c2cccs2)cc1 (centres undefined)	-3	2	0	.	5%	-2
Cc1ccccc1CN1C(=O)c2ccccc2Sc2ccc(C(=O)NC3CCCCC3)cc21	-5	3	0	-1	-1%	-5
O=C(CN1CCCN(Cc2cccc(Cl)c2)S1(=O)=O)Nc1ccc2c(c1)OCCO2	0	1	-1	7	-3%	-3
Cc1ccc(NC(=O)CSc2nnc(-c3ccc([N+](=O)[O-])cc3)o2)c(C)c1	0	51*	0	-4	-3%	2
CC1(C)CC(=O)C2=C(C1)OC(N)=C(C#N)C2c1cc2c(cc1[N+](=O)[O-])OCO2 (centres undefined)	-2	1	1	-33*	-1%	0
CCOc1ccccc1C(=O)N1CCN(c2cccc(Cl)c2)CC1	2	-2	-2	-5	0%	3
O=C(C1CC(Cl)CN1S(=O)(=O)c1ccc(Cl)cc1)N1CCOCC1 (centres undefined)	-5	-1	1	-36*	0%	-6
O=C(Nc1ccc(Br)cc1)c1ccco1	-9	-3	-1	-42*	-2%	0
CC1(c2ccc(OC(F)F)cc2)NC(=O)N(CC(=O)N2CCN(C(=O)c3ccco3)CC2)C1=O (centres undefined)	-1	2	0	-30*	.	-3
CCOC(=O)c1c(C)[nH]c(C)c1S(=O)(=O)NCCN1CCN(c2cc(Cl)ccc2C)CC1	-18	1	0	-42*	.	-2
O=C(O)Cn1c(SCCOc2ccccc2)nc2ccccc21	-5	4	0	-20	0%	-3
CCc1noc(C)c1C(=O)Oc1ccc(N(C)S(=O)(=O)c2ccccc2)cc1	6	36*	0	4	.	5
Cn1c(=O)c2c(nc(NCc3ccccc3)n2Cc2ccccc2Cl)n(C)c1=O	-7	-2	0	-30*	1%	12
CC(=O)c1c(C)oc2c(Br)cc(NS(=O)(=O)c3ccc(Br)cc3)cc12	-8	4	0	-47*	1%	-1
CN(CCOc1ccc(Cl)cc1)C(=O)C1CCN(C(=O)c2ccc(F)cc2)CC1	-12	13	1	-33*	.	18
O=C(NCCCN1CCc2ccccc2C1)Nc1ccc(Br)cc1	-7	41*	1	-26	0%	-1
CNc1c(NS(=O)(=O)c2ccc(Cl)s2)c(=O)oc2ccccc12	-6	3	1	12	.	-7
O=C(O)CCc1nn2c3ccccc3nc2n(CCN2CCCCC2)c1=O	-5	7	0	-31*	1%	-3
SMILES	D1 PAM	D1 ag	TRHR ag	D1 antag	Epigenetic reg	TRHR enhancer
COc1ccc2[nH]cc(CCNC(=O)C3CC3)c2c1	.	.	.	.	1%	.
COc1ccccc1C(=O)N(Cc1ccco1)Cc1ccccc1F	0	-1	-2	-22	-2%	-5
CCc1nnc(SCc2nc(-c3ccccc3Cl)oc2C)c2cc3sc(C)cc3n12	-1	0	0	-8	-4%	6
CC1=CC(C)(C)NC(=S)N1c1ccc(C)cc1C	-5	4	-1	-22	6%	-5
CC(C)C(=O)Nc1nnc(S(=O)(=O)N2CCCCCC2)s1	-1	0	1	-32*!	?	7
CCc1ccccc1NC(=O)Nc1cc(C(=O)NCc2ccc(OC)cc2)ccc1N1CCCC1	0	3	-1	-9	9%	3
Cc1ccc(-n2nnc3c(=O)n(CC(=O)NCc4ccccc4)cnc32)cc1	-3	-1	0	-8	6%	-4
CCCn1c(=O)c(C(=O)NNC(=O)Cc2ccccc2)c(O)c2ccccc21	-6	6	0	-5	.	33*
COc1ccc(CNC(=O)c2ccc3c(c2)NC(=O)C(C)S3)cc1 (centres undefined)	-1	0	0	-13	1%	36*
CCOC(=O)c1ccc(NC(=O)CC2COc3ccccc3O2)cc1 (centres undefined)	1	0	1	-30*	0%	10
CCOC(=O)c1c(-c2ccccc2)oc2ccc(NS(=O)(=O)c3ccc(C)cc3)cc12	0	4	2	-8	3%	7
FC(F)(F)c1cc(-c2ccco2)nc(-n2nnc3ccccc32)n1	1	3	1	1	2%	-4
CCS(=O)(=O)N1CCc2cc(C(=O)NCc3ccccc3OC)ccc21	-1	-1	-1	3	-4%	-5
CCN(CC)c1ccc2cc(C(=O)NCc3ccc(F)cc3)c(=N)oc2c1	-11	170*	34*	-29	.	-2
OC(CNC1Cc2ccccc2C1)COc1ccc(Cl)cc1 (centres undefined)	-3	40*	1	16	-3%	2
Fc1ccc(Nc2ncnc3c2nc2n3CCCCC2)c(F)c1	-1	0	0	-7	-1%	-2
CCC(=O)N1CCc2cc(S(=O)(=O)CCC(=O)Nc3cc(Cl)ccc3OC)ccc21	2	-2	-1	-8	0%	1
Cc1ccccc1CNC(=O)C1CCN(S(=O)(=O)Cc2ccccc2)CC1	-2	4	1	-7	-1%	2
COc1ccc([C@]23Cc4ccccc4C(O2)c2c(cc(-c4ccccc4)oc2=O)O3)cc1	-3	1	2	-21	.	-7
